Granule exo inh = LAMP-1 surface exposure blockers, TALL-104 cells – cell-based, flow cytometry, MLPCN library, primary screen | TALL-104 LAMP-1 surface exposure; cells stimulated with thapsigargin and PMA | inhibition, % at 10 µM | 360,000 compounds, 0.66% hits | AID 651702, 2012;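 active means inhibition above about 55%, limit read from the data; inconclusive means no clear call, values can overlap the other calls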
NPR2 activator = human GC-B receptor activators, primary screen, HEK293 GC-B cells, cGMP TR-FRET, EC30 CNP | Atrial natriuretic peptide receptor 2 (Homo sapiens), P20594 | 0% at EC30 CNP, 100% saturating CNP | activation, % at 10 µM | 370,000 compounds, 0.11% hits | AID 1920062, 2024;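 active means activation at 10 µM reaching about 35% in either raw or pattern-adjusted values, limit read from the data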
GC-A act = GC-A stimulated cGMP production enhancers – HEK293 GC-A cells, cGMP TR-FRET, EC30 ANP, primary screen; Atrial natriuretic peptide receptor 1 (Homo sapiens), P16066; 0% at EC30 ANP, 100% saturating ANP; activation, % at 10 µM; 370,000 compounds, 0.14% hits; AID 1671463, 2021; in the data active means activation above about 40%
Target sequence (P16066 whole entry, looked up): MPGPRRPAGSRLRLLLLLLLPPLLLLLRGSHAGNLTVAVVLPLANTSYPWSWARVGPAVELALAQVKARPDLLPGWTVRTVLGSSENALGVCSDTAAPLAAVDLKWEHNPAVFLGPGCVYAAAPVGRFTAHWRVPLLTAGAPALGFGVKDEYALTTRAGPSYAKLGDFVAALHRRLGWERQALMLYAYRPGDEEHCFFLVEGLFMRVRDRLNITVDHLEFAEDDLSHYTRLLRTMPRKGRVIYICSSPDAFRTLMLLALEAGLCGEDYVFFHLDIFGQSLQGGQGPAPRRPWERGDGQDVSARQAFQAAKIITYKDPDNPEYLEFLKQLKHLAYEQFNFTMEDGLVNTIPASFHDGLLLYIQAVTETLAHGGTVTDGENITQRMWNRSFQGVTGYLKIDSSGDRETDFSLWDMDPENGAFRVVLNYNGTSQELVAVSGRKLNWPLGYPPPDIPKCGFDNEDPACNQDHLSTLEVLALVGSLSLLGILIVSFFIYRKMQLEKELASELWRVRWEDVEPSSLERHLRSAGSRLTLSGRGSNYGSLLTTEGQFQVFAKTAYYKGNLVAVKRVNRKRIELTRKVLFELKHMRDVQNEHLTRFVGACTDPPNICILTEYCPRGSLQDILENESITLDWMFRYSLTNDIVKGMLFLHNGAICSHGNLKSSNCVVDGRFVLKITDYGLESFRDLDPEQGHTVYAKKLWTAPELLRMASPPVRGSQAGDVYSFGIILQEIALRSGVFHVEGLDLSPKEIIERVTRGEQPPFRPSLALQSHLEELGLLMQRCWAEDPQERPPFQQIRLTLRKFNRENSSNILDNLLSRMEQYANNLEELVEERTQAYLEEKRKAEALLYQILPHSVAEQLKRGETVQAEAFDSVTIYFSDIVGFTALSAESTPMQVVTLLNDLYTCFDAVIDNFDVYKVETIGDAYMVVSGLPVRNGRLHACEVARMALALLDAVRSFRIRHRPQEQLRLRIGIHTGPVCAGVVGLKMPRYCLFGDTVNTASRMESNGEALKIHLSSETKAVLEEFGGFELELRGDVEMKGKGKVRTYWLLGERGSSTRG
Myeloid diff MLP = induction of myeloid progenitor differentiation, primary screen, cell-based, flow cytometry, MLPCN library. ER-HoxA9 myeloid progenitors, lysozyme-GFP differentiation. calls only at 10 µM. 360,000 compounds, 1% hits;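 active means normalized GFP-positive differentiation at or above the plate's own cutoff, the solvent-only control mean plus 3 SD; inconclusive means no clear call, values can overlap the other calls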;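 further: cells exposed to compound for four days before flow analysis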
An asterisk follows results filed as active; i = inactive; ? = inconclusive; nt = not tested or not shown; + = active, no number. Rows were chosen to be rich in hits. Some 1.8% of all compounds tested hit in one or more screens of this group.

SMILES	Granule exo inh	NPR2 activator	GC-A act	Myeloid diff MLP
COc1ccccc1Cn1nnc2c(=O)[nH]c(C3CCN(C(=O)c4ccccc4Cl)CC3)nc21	1.6	48.3*	35.9	i
CCOC(=O)N1C(=O)C[C@](Sc2ccc(OC)cc2)(C(=O)N(C)C)[C@H]1c1ccc(OC)cc1	nt	-1.1	0.6	nt
COC(CNC(=O)c1ccc(CS(=O)(=O)c2ccc(C)cc2)o1)OC	5.0	-4.1	1.8	+
O=C(Cn1sc2ccccc2c1=O)Nc1ccc(Br)cc1	26.4	5.2	6.0	i
Cn1c(=O)c(C(=O)NNC(=O)c2ccccc2F)c(O)c2ccccc21	-16.6	4.3	4.2	+
O=C(COc1cc(Cl)c(Cl)cc1Cl)NCCN1CCOCC1	-1.7	1.6	2.3	+
Cc1cccc2cc3c(N)c(C#N)sc3nc12	3.4	-8.4	-7.1	i
O=C(NCc1cccnc1)C(C(=O)c1ccc(F)cc1)n1ccccc1=O (centres undefined)	-0.7	1.8	-2.1	i
NC(N)=NN=C(c1ccc(F)cc1)c1ccc(C(F)(F)F)cc1	57.0*	-7.5	-17.6	nt
COc1ccccc1S(=O)(=O)N(C)C[C@H]1OCc2cn(nn2)CCCC(=O)N([C@@H](C)CO)C[C@@H]1C	-3.8	-1.4	2.2	i
CN(Cc1ccccc1)C(=O)c1nc2ccccn2c1CNCCn1cccn1	-4.0	-0.9	-5.1	i
CN(Cc1ccccc1)C(=O)OCc1cn(Cc2ccccc2C(F)(F)F)nn1	nt	5.9	0.8	nt
COc1ccc(NC(=O)c2cc(-c3cc(F)ccc3OCC3CCCO3)n[nH]2)c(C)c1 (centres undefined)	-1.1	79.3*	59.7*	i
CC1(C(=O)NS(=O)(=O)C2CC2)CCCN(C(=O)COCc2ccccc2)C1 (centres undefined)	-7.8	2.1	2.8	i
COCCNC(=O)C1CCCN(C(=O)c2cc(-c3cccs3)oc2C)CC1 (centres undefined)	0.7	2.0	2.5	i
O=C(CCl)NNC(=O)c1c(O)c2ccccc2[nH]c1=O	-5.6	-1.2	-7.7	+
O=C(O)CCCN1C(=O)/C(=C\c2ccco2)SC1=S	-0.9	3.9	-0.7	i
COc1ccc(-n2c(Cc3cccn3C)nnc2SCC(=O)Nc2ccc(F)cc2F)cc1	1.8	1.0	-1.7	+
CCn1ncc(Br)c1C(=O)Nc1ccc(F)c([N+](=O)[O-])c1	21.7	35.5*	27.6	i
CN(C)c1ccc(NC(=O)C[n+]2ccccc2)cc1	56.2*	2.5	-8.3	i
C=CCN1C(=O)/C(=C/c2cccs2)S/C1=N\S(=O)(=O)c1ccc(F)cc1	-2.0	-8.2	-9.4	+
Cc1c(/C=N/NC(=O)c2ccccc2O)c2ccccn2c1C(=O)c1ccc(F)cc1	78.0*	-0.3	4.1	i
O=C(O)C1=C[C@H](c2coc3ccccc3c2=O)C[C@H](OCCCCO)O1	69.4*	-3.6	2.7	i
O=[N+]([O-])c1ccc(Oc2cccc3cccnc23)c([N+](=O)[O-])c1	30.2	-9.7	-0.9	+
CCCCN(C)C(=O)c1ccc2c(c1)NC(=O)C(C)(C)O2	nt	-4.8	4.1	nt
SMILES	Granule exo inh	NPR2 activator	GC-A act	Myeloid diff MLP
C[C@H]1[C@@H](OC(=O)NCc2cccc(C(F)(F)F)c2)CC[C@@]23CCCN2C(=O)CCC[C@@H]13	nt	-1.7	-5.5	nt
O=S1(=O)CCOC(CO)CN1Cc1ccc(Cl)c(Cl)c1 (centres undefined)	-0.8	3.2	1.9	i
C[C@@H]1CNC(=O)c2c(C(=O)Nc3ccc(CNC(=O)OC(C)(C)C)cc3)ncn21	-0.9	-3.5	2.0	i
O=S(=O)(/N=C(/Nc1cccc2ccccc12)c1ccccc1)c1cccs1	-2.4	-15.0	-8.4	i
O=[N+]([O-])c1cccc(-c2nc(-c3ccccc3)no2)c1	10.9	-1.4	1.2	i
Cc1cc(C)c2c(c1)NC(C(=O)O)C1CC=CC21 (centres undefined)	-26.1	-4.4	-28.5	+
N#C/C(C(=O)NCc1ccccc1)=C1/N=C(NC(=O)c2cccs2)c2ccccc21	1.5	4.5	1.3	+
Cc1ccc2c(=O)n3c(nc2c1)C(Cc1ccc(O)cc1)NC(=O)c1cc2ccccc2cc1-3 (centres undefined)	-5.6	-1.8	-5.2	i
O=C(CCl)N1c2ccccc2Oc2ccc3ccccc3c21	-12.6	-5.8	-16.7	+
COc1ccc(-n2ncc3c2CC(C)(C)CC3NC(=O)CCN2CCCCC2=O)cc1 (centres undefined)	0.2	0.4	-3.0	+
O=P(NC1CCCCC1)(c1ccccc1)c1ccccc1	-4.1	-11.3	-18.4	i
O=S(=O)(c1ccc2oc(=S)[nH]c2c1)N1CCOCC1	-4.6	6.6	5.5	i
N#Cc1c(Cl)cccc1-n1ccnc1	-2.5	1.7	3.4	+
Cc1nc(-n2nnc3cc(C)c(C)cc32)c2c3c(sc2n1)CCCC3	-1.2	6.4	-4.3	+
O=C(O)c1ccccc1-c1ccc(/C=C2\SC(=O)N(c3ccccc3)C2=O)o1	-4.1	0.4	-2.0	i
O=C(Nc1nc(-c2ccccn2)cs1)c1cc(S(=O)(=O)N2CCOCC2)ccc1F	3.3	4.6	4.3	+
COc1ccc(-c2cnc3c(NC(C)=O)cc(-c4ccsc4)cn23)cc1OC	7.7	nt	nt	+
CCOc1ccc(S(=O)(=O)n2cc(F)c(=O)[nH]c2=O)cc1	-5.0	-1.0	-3.1	+
FC(F)(F)c1cc(CNC2CCC23CCCCC3)ccc1Cl (centres undefined)	nt	-0.2	0.5	nt
Cc1nc(N2CCN(C(=O)COc3ccccc3C)CC2)c2c3c(sc2n1)CCCC3	nt	-8.9	-7.0	nt
Cc1nc(N2CCOCC2)c2c3c(sc2n1)CCC3	-1.1	-0.1	-0.1	i
COc1cc(C(=O)NNC(=O)CCOc2ccccc2)cc(OC)c1OC	-5.3	-2.5	-3.0	+
CCCNC(=O)C1(C)CCCN(Cc2ccc3c(c2)OCO3)C1 (centres undefined)	-0.7	1.1	0.4	i
Cc1ccc(Cl)cc1N1CCN(S(=O)(=O)c2c(C(=O)N3CCOCC3)c(C)n(C)c2C)CC1	4.8	2.5	-2.5	+
COc1ccc(NC(=O)CSCC(=O)NCc2cccc(C(F)(F)F)c2)cc1	-4.2	-1.7	-2.6	i
COCCNC(=O)C[C@H]1CC[C@H]2[C@@H](COc3ccc(NS(=O)(=O)c4ccc(Cl)cc4)cc3C(=O)N2C)O1	nt	4.4	0.2	nt
O=C(NCc1ccc(OC(F)(F)F)cc1)c1cccc2c1C(=O)c1ccc(N3CCC(Cc4ccccc4)CC3)cc1S2(=O)=O	34.0	1.3	2.9	+
N#C/C(=C/c1ccc(N2CCCCCC2)o1)c1ccc(Cl)cc1	83.7*	nt	nt	?
CCCCCCc1cc2cc(-c3nnc(-c4ccccc4OC)o3)c(=O)oc2cc1O	5.7	5.4	3.3	+
O=C(O)c1ccc2c(c1)C(=O)N([C@H](Cc1cccc3ccccc13)C(=O)O)C2=O	3.5	8.7	0.1	i

Compound activity deposited in PubChem by several laboratories.
